{"source": "PubChem BioAssay (NCI)", "note": "The panel holds about 83,000 compounds, 20% with a hit somewhere; the sample as a whole holds those more often.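 Cells were grown in 96-well plates and exposed to the test compound at a single concentration for 48 hours; results are reported as percent growth, with values below 10 considered active.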 Calls of active or inactive are those of the source.", "data": [{"system": "786-0 renal", "experiment": "NCI-60 one-dose screen, 48 h (100 = growth as untreated, 0 = no growth, -100 = all killed)", "details": "10 µM unless noted", "values": [{"smiles": "COC(=O)[C@@H]1CCCN1C(=O)[C@H]1CCCN1C(=O)[C@@H](Cc1c[nH]c2ccccc12)NC(=S)Nc1cc(C(F)(F)F)cc(C(F)(F)F)c1", "growth": "52.5% (inactive)"}, {"smiles": "Cc1ccc(F)cc1NC(=O)c1cc(Cl)ccc1Nc1ccccc1", "growth": "68.1% (inactive)"}, {"smiles": "CC1=C(C(=O)OCC2CCN(C(=O)OC(C)(C)C)CC2)[C@@H](c2cccc(C#N)c2)C2=C(CC(C)(C)CC2=O)N1", "growth": "41.5% (inactive)"}, {"smiles": "CCCCCCc1cc2cc(-c3csc(/C=C/c4ccccc4)n3)c(=O)oc2cc1O", "growth": "30.1% (inactive)"}, {"smiles": "COc1ccc(Br)c(/C=C2\\SC(=Nc3ccc(O)cc3)NC2=O)c1", "growth": "82.8% (inactive)"}, {"smiles": "COc1ccc(Cn2c(Br)c3c(c2Br)-c2nc(N)sc2CC3)cc1", "growth": "56.8% (inactive)"}, {"smiles": "COC(=O)c1cc2c(n1Cc1ccccc1)-c1oncc1CCC2", "growth": "92.3% (inactive)"}, {"smiles": "CCOC(=O)c1sc(-c2ccc(OS(=O)(=O)c3ccccc3[N+](=O)[O-])c(C=O)c2)nc1C", "growth": "80.3% (inactive)"}, {"smiles": "Clc1ncccc1Nc1ccc2nnc(-c3ccncc3)n2n1", "growth": "101% (inactive)"}, {"smiles": "O=C1NC(=O)C(=Cc2cn(Cc3cn(Cc4ccc(Cl)cc4Cl)nn3)c3ccccc23)C(=O)N1", "growth": "106% (inactive)"}, {"smiles": "CCCCCCn1c(=N)n(CC(O)COc2cccc(C)c2)c2ccccc21", "note": "(stereo not drawn)", "growth": "-86.5% (active)"}, {"smiles": "O=C(Nc1ncc(Cc2cccc(C(F)(F)F)c2)s1)C1COc2ccccc2O1", "note": "(stereo not drawn)", "growth": "99.2% (inactive)"}, {"smiles": "CN1C(=O)N(C)C2C1NN=c1s/c(=C\\c3ccc([N+](=O)[O-])cc3)c(=O)n12", "note": "(stereo not drawn)", "growth": "64.4% (inactive)"}, {"smiles": "O=C(c1nc2ccccc2[nH]1)C1C(c2ccc(F)cc2)C2CC3CCCCC3N2[C@@]12C(=O)Nc1ccc(Cl)cc12", "note": "(stereo partly drawn)", "growth": "48.3% (inactive)"}, {"smiles": "COc1ccc(/C=C/C(=O)c2ccc3cc(OC)c(OC)cc3c2)cc1OC", "growth": "42.9% (inactive)"}, {"smiles": "O=c1oc2ccc(F)cc2c(=O)n1-c1ccc(Br)cc1F", "growth": "2.85% (active)"}, {"smiles": "COc1cc(/C=C2\\CN(S(=O)(=O)c3ccccc3)C/C(=C\\c3cc(CN4CCCC4)c(O)c(OC)c3)C2=O)cc(CN2CCCC2)c1O", "growth": "4.02% (active)"}, {"smiles": "CC(C)C[C@H](C(=O)N[C@@H](C)C(N)=O)N1CC=CCN(O)S1(=O)=O", "growth": "105% [5 µM] (inactive)"}, {"smiles": "CN(C)CCCNCc1ccc(-c2ccc(F)c(Cl)c2)o1", "growth": "49.6% (inactive)"}, {"smiles": "O=c1oc2ccc(-c3ccc(F)cc3F)cc2c(=O)n1-c1cccc(C(F)(F)F)c1", "growth": "0.874% (active)"}, {"smiles": "O=C(N=Nc1c(O)[nH]c2ccccc12)c1oc2ccccc2c1CN1CCN(c2ccccc2)CC1", "growth": "-83.2% (active)"}, {"smiles": "O=C(Nc1ccc(Br)cc1F)c1cc(F)ccc1O", "growth": "-4.66% (active)"}, {"smiles": "COc1cc(NC(=O)CCSc2nc3ccccc3c(=O)n2Cc2ccccc2)cc(OC)c1OC", "growth": "83.4% (inactive)"}, {"smiles": "O=C(Nc1ccc(I)cc1F)c1cc(F)ccc1O", "growth": "-0.577% (active)"}, {"smiles": "COc1nccc2cc3c(=O)n4c(cc5ccccc54)c(=O)n3c12", "growth": "102% (inactive)"}, {"smiles": "O=C(COc1cc(O)c2c(=O)cc(-c3ccccc3)oc2c1)Nc1ccccc1", "growth": "81.9% (inactive)"}, {"smiles": "O=c1oc2ccc(-c3ccc(F)cc3F)cc2c(=O)n1-c1ccc(Cl)c(C(F)(F)F)c1", "growth": "17.4% (inactive)"}, {"smiles": "CCN1CCN(c2cc(C)c3cc(NC(=O)c4ccc(OC)c(OC)c4)ccc3n2)CC1", "growth": "49% (inactive)"}, {"smiles": "COc1ccc(Cn2c(Br)c3c(c2-c2cc(OC)c(OC)c(OC)c2)CCc2sc(NC(C)=O)nc2-3)cc1", "growth": "54.1% (inactive)"}, {"smiles": "COc1ccccc1C(=O)O/N=C(\\N)Cc1cccc2ccccc12", "growth": "106% (inactive)"}, {"smiles": "O=C(Nc1ccc(Cl)cc1F)c1cc(I)ccc1O", "growth": "77.2% (inactive)"}, {"smiles": "O=C(O)CCC(=O)c1ccc(C2CCCCCC2)cc1", "growth": "95.8% (inactive)"}, {"smiles": "CCCCOCc1cc(CN2CCN(C)CC2)c(O)c2ncccc12", "growth": "38.1% (inactive)"}, {"smiles": "COC(=O)/C(CCC=C(C)C)=C1\\[C@@H](OC(C)=O)C[C@@]2(C)[C@H]1C[C@@H](O)[C@H]1[C@@]3(C)CC[C@H](NCc4ccccc4)[C@@H](C)[C@@H]3CC[C@@]12C", "growth": "55.4% (inactive)"}, {"smiles": "O=C(NC1C(O)OC(CO)C(O)C1O)NS(=O)(=O)c1ccc(Cl)cc1", "note": "(stereo not drawn)", "growth": "104% (inactive)"}, {"smiles": "O=C(Nc1ccc(Br)cc1F)c1cc(Cl)ccc1O", "growth": "-6.93% (active)"}, {"smiles": "CCOC(=O)c1c(C=O)nc2ccccc2c1/C=C/c1ccc(Cl)cc1", "growth": "106% (inactive)"}, {"smiles": "COc1cccc2cc(N(C)c3nc(C)nc4ccsc34)ccc12", "growth": "20.5% (inactive)"}, {"smiles": "COc1cc(/C=C/C(=O)c2c(C)nc3ccccc3c2/C=C/c2ccccc2)cc(OC)c1OC", "growth": "18.2% (inactive)"}]}, {"system": "COLO 205 colon", "experiment": "NCI-60 one-dose screen, 48 h (100 = growth as untreated, 0 = no growth, -100 = all killed)", "details": "10 µM unless noted", "values": [{"smiles": "COC(=O)[C@@H]1CCCN1C(=O)[C@H]1CCCN1C(=O)[C@@H](Cc1c[nH]c2ccccc12)NC(=S)Nc1cc(C(F)(F)F)cc(C(F)(F)F)c1", "growth": "22% (inactive)"}, {"smiles": "Cc1ccc(F)cc1NC(=O)c1cc(Cl)ccc1Nc1ccccc1", "growth": "16% (inactive)"}, {"smiles": "CC1=C(C(=O)OCC2CCN(C(=O)OC(C)(C)C)CC2)[C@@H](c2cccc(C#N)c2)C2=C(CC(C)(C)CC2=O)N1", "growth": "38.6% (inactive)"}, {"smiles": "CCCCCCc1cc2cc(-c3csc(/C=C/c4ccccc4)n3)c(=O)oc2cc1O", "growth": "-93.5% (active)"}, {"smiles": "COc1ccc(Br)c(/C=C2\\SC(=Nc3ccc(O)cc3)NC2=O)c1", "growth": "102% (inactive)"}, {"smiles": "COc1ccc(Cn2c(Br)c3c(c2Br)-c2nc(N)sc2CC3)cc1", "growth": "66.9% (inactive)"}, {"smiles": "COC(=O)c1cc2c(n1Cc1ccccc1)-c1oncc1CCC2", "growth": "55% (inactive)"}, {"smiles": "CCOC(=O)c1sc(-c2ccc(OS(=O)(=O)c3ccccc3[N+](=O)[O-])c(C=O)c2)nc1C", "growth": "117% (inactive)"}, {"smiles": "Clc1ncccc1Nc1ccc2nnc(-c3ccncc3)n2n1", "growth": "109% (inactive)"}, {"smiles": "O=C1NC(=O)C(=Cc2cn(Cc3cn(Cc4ccc(Cl)cc4Cl)nn3)c3ccccc23)C(=O)N1", "growth": "122% (inactive)"}, {"smiles": "CCCCCCn1c(=N)n(CC(O)COc2cccc(C)c2)c2ccccc21", "note": "(stereo not drawn)", "growth": "-94.4% (active)"}, {"smiles": "O=C(Nc1ncc(Cc2cccc(C(F)(F)F)c2)s1)C1COc2ccccc2O1", "note": "(stereo not drawn)", "growth": "104% (inactive)"}, {"smiles": "CN1C(=O)N(C)C2C1NN=c1s/c(=C\\c3ccc([N+](=O)[O-])cc3)c(=O)n12", "note": "(stereo not drawn)", "growth": "56.7% (inactive)"}, {"smiles": "O=C(c1nc2ccccc2[nH]1)C1C(c2ccc(F)cc2)C2CC3CCCCC3N2[C@@]12C(=O)Nc1ccc(Cl)cc12", "note": "(stereo partly drawn)", "growth": "40.3% (inactive)"}, {"smiles": "COc1ccc(/C=C/C(=O)c2ccc3cc(OC)c(OC)cc3c2)cc1OC", "growth": "25.9% (inactive)"}, {"smiles": "O=c1oc2ccc(F)cc2c(=O)n1-c1ccc(Br)cc1F", "growth": "27.7% (inactive)"}, {"smiles": "COc1cc(/C=C2\\CN(S(=O)(=O)c3ccccc3)C/C(=C\\c3cc(CN4CCCC4)c(O)c(OC)c3)C2=O)cc(CN2CCCC2)c1O", "growth": "-30.4% (active)"}, {"smiles": "CC(C)C[C@H](C(=O)N[C@@H](C)C(N)=O)N1CC=CCN(O)S1(=O)=O", "growth": "105% [5 µM] (inactive)"}, {"smiles": "CN(C)CCCNCc1ccc(-c2ccc(F)c(Cl)c2)o1", "growth": "-90% (active)"}, {"smiles": "O=c1oc2ccc(-c3ccc(F)cc3F)cc2c(=O)n1-c1cccc(C(F)(F)F)c1", "growth": "17.9% (inactive)"}, {"smiles": "O=C(N=Nc1c(O)[nH]c2ccccc12)c1oc2ccccc2c1CN1CCN(c2ccccc2)CC1", "growth": "12.7% (inactive)"}, {"smiles": "O=C(Nc1ccc(Br)cc1F)c1cc(F)ccc1O", "growth": "16.2% (inactive)"}, {"smiles": "COc1cc(NC(=O)CCSc2nc3ccccc3c(=O)n2Cc2ccccc2)cc(OC)c1OC", "growth": "118% (inactive)"}, {"smiles": "O=C(Nc1ccc(I)cc1F)c1cc(F)ccc1O", "growth": "25.1% (inactive)"}, {"smiles": "COc1nccc2cc3c(=O)n4c(cc5ccccc54)c(=O)n3c12", "growth": "102% (inactive)"}, {"smiles": "O=C(COc1cc(O)c2c(=O)cc(-c3ccccc3)oc2c1)Nc1ccccc1", "growth": "108% (inactive)"}, {"smiles": "O=c1oc2ccc(-c3ccc(F)cc3F)cc2c(=O)n1-c1ccc(Cl)c(C(F)(F)F)c1", "growth": "77.1% (inactive)"}, {"smiles": "CCN1CCN(c2cc(C)c3cc(NC(=O)c4ccc(OC)c(OC)c4)ccc3n2)CC1", "growth": "11.9% (inactive)"}, {"smiles": "COc1ccc(Cn2c(Br)c3c(c2-c2cc(OC)c(OC)c(OC)c2)CCc2sc(NC(C)=O)nc2-3)cc1", "growth": "20.8% (inactive)"}, {"smiles": "COc1ccccc1C(=O)O/N=C(\\N)Cc1cccc2ccccc12", "growth": "67.8% (inactive)"}, {"smiles": "O=C(Nc1ccc(Cl)cc1F)c1cc(I)ccc1O", "growth": "106% (inactive)"}, {"smiles": "O=C(O)CCC(=O)c1ccc(C2CCCCCC2)cc1", "growth": "104% (inactive)"}, {"smiles": "CCCCOCc1cc(CN2CCN(C)CC2)c(O)c2ncccc12", "growth": "85.4% (inactive)"}, {"smiles": "COC(=O)/C(CCC=C(C)C)=C1\\[C@@H](OC(C)=O)C[C@@]2(C)[C@H]1C[C@@H](O)[C@H]1[C@@]3(C)CC[C@H](NCc4ccccc4)[C@@H](C)[C@@H]3CC[C@@]12C", "growth": "50% (inactive)"}, {"smiles": "O=C(NC1C(O)OC(CO)C(O)C1O)NS(=O)(=O)c1ccc(Cl)cc1", "note": "(stereo not drawn)", "growth": "114% (inactive)"}, {"smiles": "O=C(Nc1ccc(Br)cc1F)c1cc(Cl)ccc1O", "growth": "24.2% (inactive)"}, {"smiles": "CCOC(=O)c1c(C=O)nc2ccccc2c1/C=C/c1ccc(Cl)cc1", "growth": "119% (inactive)"}, {"smiles": "COc1cccc2cc(N(C)c3nc(C)nc4ccsc34)ccc12", "growth": "-56.9% (active)"}, {"smiles": "COc1cc(/C=C/C(=O)c2c(C)nc3ccccc3c2/C=C/c2ccccc2)cc(OC)c1OC", "growth": "4.78% (active)"}]}]}
